Among the data in PubChem BioAssay (NCATS) are Potency values, retold here.

Test in all cases: qHTS profiling for inhibitors of Plasmodium falciparum proliferation (AID 504749); also: nearly all actives have a fitted effect of over 60% in size
What all share (settings): P. falciparum in erythrocytes, SYBR Green DNA, 72 h; series mostly up to 28.7 µM
(qHTS replaces the single test concentration by a dilution series.)

Assay [1] has as its system ATS95. An outline of the steps: (§1)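 Three-day growth assay of blood-stage parasites in erythrocytes (0.3% parasitemia, 2.5% hematocrit) at 37 C, 5% CO2, quantified by SYBR Green DNA staining after overnight detergent lysis.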
Assay [2] concerns C2A. An outline of the steps: as §1
The test system of assay [3] is CP185. An outline of the steps:
as §1

In assay [4] the test system is CP191. An outline of the steps: as §1
For assay [5], the system named is CP192. An outline of the steps: as §1
Assay [6] relates to CP194. An outline of the steps:
as §1

For assay [7], the system named is CP201. An outline of the steps:
as §1

Assay [8] concerns CP203. An outline of the steps: as §1
Assay [9] deals with CP211. An outline of the steps: as §1
In assay [10] the test system is CP215. An outline of the steps: as §1
Assay [11] relates to CP217. An outline of the steps: as §1
Assay [12] relates to CP237. An outline of the steps:
as §1

Assay [13] has as its system CP238. An outline of the steps:
as §1

Assay [14] has as its system CP247. An outline of the steps: as §1
For assay [15], the system named is CP250. An outline of the steps:
as §1

Assay [16] concerns CP252. An outline of the steps: as §1
For assay [17], the system named is CP256. An outline of the steps:
as §1

Assay [18] concerns CP260. An outline of the steps:
as §1

Assay [19] has as its system CP262. An outline of the steps: as §1
Assay [20] has as its system CP265. An outline of the steps: as §1

Inconclusive results are not listed. Active and inactive are the calls of the source. Calls follow the shape of the dose curve; as a rule, active = well fitted inhibition curve with a large enough effect; inconclusive = small, poorly fitted or top-dose-only effect; inactive = flat fitted curve, though single readings scatter.
Potency is read from the fitted curve at half-maximal effect.

`CCC(CC)(CC(=O)Nc1cccc(/C=C/c2nc(C3CCC3)cs2)c1)C(=O)O`: the Potency result in [1], in assay [2], in [3], in assay [4], in [5] and in [6] was “inactive” each time. For the same compound, the Potency result in [7], in assay [8], in assay [9], in assay [10], in [11] and in [12] was “inactive” each time. In addition, the Potency entry in assay [13], in assay [14], in assay [15], in assay [16], in [17] and in [18] was “inactive” in each case. The Potency entry in [19] and in assay [20] was “inactive” in each case.
For `C=CCN1CCc2nc(N)sc2CC1`, the Potency entry in [1], in assay [2], in assay [3], in assay [4], in [5] and in [6] was “inactive” in each case. Further, the Potency entry in assay [7], in [8], in assay [9], in assay [10], in assay [11] and in assay [12] was “inactive” throughout. For the same compound, the Potency entry in assay [13], in assay [14], in assay [15], in assay [16], in assay [17] and in assay [18] was “inactive” throughout. For the same compound, the Potency entry in assay [19] and in assay [20] was “inactive” in each case.
Regarding `CCN1/C(=C/C=C/c2sc3ccccc3[n+]2CC)Sc2ccccc21`, the Potency in assay [1] is 0.178 µM (active); in [2] it was 0.126 µM (active); in [3], 0.112 µM (active); in assay [4], 0.1 µM (active); in [5] it was 0.379 µM (active); in [6], 0.478 µM (active). In addition, the Potency in assay [7] was 0.849 µM (active); in assay [8] it was 0.675 µM (active); in assay [9] it was 0.379 µM (active); in [10], 0.675 µM (active); in assay [11] it was 0.178 µM (active); in [12] it was 0.158 µM (active). Besides, the Potency was 0.126 µM (active) in [13]; 0.251 µM (active) in assay [14]; 0.178 µM (active) in assay [15]; 0.141 µM (active) in [16]; 0.1 µM (active) in assay [17]; 0.158 µM (active) in assay [18]. Besides, the Potency was 0.19 µM (active) in assay [19] and 0.224 µM (active) in [20].
Regarding `CC(=O)Oc1ccc(C)cc1`, the Potency result in [1], in assay [2], in assay [3], in assay [4], in [5] and in [6] was “inactive” throughout. In addition, the Potency entry in [7], in assay [8], in assay [9], in [10], in assay [11] and in [12] was “inactive” throughout. For the same compound, the Potency entry in assay [13], in assay [14], in assay [15], in assay [16], in assay [17] and in assay [18] was “inactive” in each case. The Potency entry in [19] and in assay [20] was “inactive” each time.
Turning to `COc1cc(NS(=O)(=O)c2ccc(N)cc2)ncn1`, the Potency result in assay [1], in assay [2], in assay [3], in assay [4], in [5] and in [6] was “inactive” throughout. Besides, the Potency entry in assay [7], in assay [8], in [9], in assay [10], in assay [11] and in assay [12] was “inactive” in each case. For the same compound, the Potency result in [13], in assay [14], in [15], in assay [16], in assay [17] and in assay [18] was “inactive” in each case. The Potency entry in [19] and in [20] was “inactive” in each case.
Take `C=C[C@@]1(C)CC(=O)[C@]2(O)[C@@]3(C)[C@@H](O)CCC(C)(C)[C@@H]3[C@H](O)[C@H](OC(C)=O)[C@@]2(C)O1`: the Potency result in [1], in assay [2], in [3], in [4], in assay [5] and in assay [6] was “inactive” throughout. Moreover, the Potency entry in assay [7], in [8], in [9], in assay [10], in [11] and in assay [12] was “inactive” in each case. Further, the Potency result in assay [13], in [14], in assay [15], in [16], in assay [17] and in assay [18] was “inactive” throughout. For the same compound, the Potency result in assay [19] and in assay [20] was “inactive” throughout.
For the compound `CC(C)Cn1cnc2c1c(=O)n(C)c(=O)n2C`, the Potency entry in assay [1], in assay [2], in assay [3], in [4], in [5] and in assay [6] was “inactive” in each case. For the same compound, the Potency result in assay [7], in assay [8], in assay [9], in assay [10], in [11] and in assay [12] was “inactive” each time. Also, the Potency result in [13], in assay [14], in [15], in assay [16], in assay [17] and in assay [18] was “inactive” each time. The Potency entry in assay [19] and in assay [20] was “inactive” in each case.
Take `NC(=O)n1c(O)c(C(=O)c2cccs2)c2cc(Cl)ccc21`: the Potency result in [1], in [2], in assay [3], in assay [4], in assay [5] and in assay [6] was “inactive” throughout. Also, the Potency result in [7], in assay [8], in assay [9], in [10], in assay [11] and in [12] was “inactive” each time. For the same compound, the Potency entry in assay [13], in [14], in assay [15], in [16], in assay [17] and in assay [18] was “inactive” each time. Moreover, the Potency entry in [19] and in assay [20] was “inactive” each time.
As to `CCOC(=O)[C@H](CCc1ccccc1)N[C@@H](C)C(=O)N1[C@H](C(=O)O)C[C@H]2CCCC[C@@H]21`, the Potency result in assay [1], in [2], in [3], in assay [4], in [5] and in assay [6] was “inactive” in each case. Moreover, the Potency result in [7], in [8], in assay [9], in [10], in [11] and in assay [12] was “inactive” each time. For the same compound, the Potency result in assay [13], in [14], in assay [15], in assay [16], in assay [17] and in [18] was “inactive” in each case. Also, the Potency result in [19] and in [20] was “inactive” each time.
In the case of `Cl/C(=C\n1cncn1)c1ccc(Cl)cc1Cl`, the Potency result in assay [1], in [2], in assay [3], in [4], in assay [5] and in [6] was “inactive” in each case. Moreover, the Potency entry in assay [7], in assay [8], in assay [9], in assay [10], in [11] and in assay [12] was “inactive” throughout. Further, the Potency result in assay [13], in [14], in assay [15], in [16], in [17] and in assay [18] was “inactive” in each case. The Potency entry in [19] and in assay [20] was “inactive” throughout.
With `Cn1c(=O)c2[nH]c(Br)nc2n(C)c1=O`, the Potency entry in assay [1], in assay [2], in assay [3], in [4], in [5] and in [6] was “inactive” throughout. Further, the Potency entry in assay [7], in [8], in assay [9], in [10], in assay [11] and in [12] was “inactive” throughout. For the same compound, the Potency result in assay [13], in [14], in [15], in [16], in assay [17] and in assay [18] was “inactive” in each case. The Potency result in assay [19] and in assay [20] was “inactive” throughout.
Consider `O=C1C(O)=C(O)C(=O)C(O)=C1O`, for which the Potency entry in [1], in [2], in [3], in assay [4], in [5] and in assay [6] was “inactive” throughout. In addition, the Potency entry in assay [7], in assay [8], in assay [9], in assay [10], in assay [11] and in [12] was “inactive” throughout. In addition, the Potency entry in assay [13], in assay [14], in assay [15], in assay [16], in assay [17] and in [18] was “inactive” in each case. In addition, the Potency result in assay [19] and in assay [20] was “inactive” throughout.
`CC(=O)Nc1ccc(CC(=O)O)cc1`: the Potency result in assay [1], in [2], in assay [3], in assay [4], in assay [5] and in assay [6] was “inactive” throughout. For the same compound, the Potency result in assay [7], in [8], in assay [9], in assay [10], in assay [11] and in assay [12] was “inactive” in each case. For the same compound, the Potency entry in assay [13], in [14], in [15], in [16], in assay [17] and in [18] was “inactive” each time. Moreover, the Potency entry in [19] and in assay [20] was “inactive” each time.
